proKLK7 act = proKLK7 zymogen activators, primary screen, biochemical, fluorescence intensity; activation, % at 7 µM; 370,000 compounds, 0.9% hits; purified proKLK7, EDANS-DABCYL substrate fluorescence; 100% is mature enzyme control, 0% vehicle;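 active = activation above the mean of all tested compounds plus 3 SD, computed per campaign excluding outliers beyond control limits, cut at about 13% in these data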
Rin1-Abl PPI inh = inhibitors of Rin1-Abl protein binding, primary screen, biochemical, TR-FRET; Tyrosine-protein kinase ABL1 (Homo sapiens) + Ras and Rab interactor 1 (Homo sapiens), …; inhibition, % at 7.35 µM; 360,000 compounds, 0.4% hits; AID 588664, 2011; in the data active = inhibition above about 5%, passing the limit was not always enough
UHRF1 binding = UHRF1 methylated DNA binding inhibitors, primary screen, counter-screen for MBD2 inhibitor project, biochemical, TR-FRET, human UHRF1, single concentration | E3 ubiquitin-protein ligase UHRF1 (Homo sapiens), Q96T88 | UHRF1 binding to methylated oligo | inhibition, % at 4.4 µM | 370,000 compounds, 0.75% hits; in the data active = inhibition above about 21%;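 note: UHRF1 SRA domain binding a hemimethylated CpG hairpin DNA probe; 0% = median of test compound wells and 100% = reference inhibitor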
MBD2 DNA inh = inhibitors of MBD2 binding to methylated DNA, primary screen, biochemical, TR-FRET, DNA-binding domain, human | AID 686964, 2013 | 370,000 compounds, 0.31% hits | inhibition, % at 4.4 µM | MBD2 binding to methylated oligonucleotide; in the data active = inhibition above about 13%
Neddylation inh = inhibitors of cullin neddylation, primary screen, biochemical, TR-FRET, uHTS, NAE and Ubc12 | NEDD8-conjugating enzyme Ubc12 (Homo sapiens) + NEDD8-activating enzyme E1 regulatory … | calls only at 25 µM | 360,000 compounds, 0.58% hits; in the data active = inhibition above about 36%
LEDGF integ inh = blockers of LEDGF/p75-dependent integrase strand transfer – biochemical, TR-FRET, high throughput, primary screen. inhibition, % at 3.7 µM. AID 743269, 2014. HIV-1 integrase (with human LEDGF/p75). TR-FRET IN-LEDGF/p75 DNA integration, Eu/Cy5. 370,000 compounds, 0.64% hits;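 active = inhibition above the screen-wide mean plus 3 SD, cut at about 13% in these data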;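 note: signal is the Cy5 over europium emission ratio at 671 and 618 nm; 0% = plate median of compound wells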
Neddyl conf = blockade of NEDD8 conjugation to cullin – biochemical, TR-FRET, single concentration, confirmation. shares compounds with Neddylation inh. TR-FRET cullin neddylation biochemical assay. calls only at 25 µM. 1,800 compounds, 13% hits. AID 652217, 2013; in the data active = inhibition above about 40%;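 note: neddylation substrate is the cullin 1 ring ligase complex with SKP2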
Numbers without * were called inactive; i = inactive; . = no result given; + = active, no number. In the library only some 3.1% were active in any assay of this set; here they are far more common.

SMILES | proKLK7 act | Rin1-Abl PPI inh | UHRF1 binding | MBD2 DNA inh | Neddylation inh | LEDGF integ inh | Neddyl conf
COCCCNC(=O)/C(C#N)=C/c1c(N2CCN(c3ccccc3)CC2)nc2ccccn2c1=O | 12 | -3 | -3 | -3 | + | 6 | +
CSc1ccccc1NC(=O)CN(C)C(=O)COc1cccc2cccnc12 | 0 | -2 | -7 | -7 | i | 8 | .
COc1ccc2[nH]c(C(=O)O)c(NS(=O)(=O)c3ccc(C)c(C)c3)c2c1 | -1 | -2 | -3 | -3 | + | 3 | i
COc1ccc2nc(C)cc(Nc3ccc(N4CCOCC4)cc3)c2c1 | 0 | -6 | 13 | 6 | i | 0 | .
COC(=O)[C@]12C[C@H](CC(=O)N3CCC(c4ccccc4)CC3)C(=O)N(CCc3ccc(OC)c(OC)c3)C1=C[C@H](C1CCCC1)O[C@@H]2C | 1 | . | 4 | 0 | . | -5 | .
O=C(Nc1nc2ccccc2s1)c1cccc(S(=O)(=O)N2CCc3ccccc32)c1 | 0 | 2 | 0 | -1 | i | 3 | .
CNc1cccc(-c2cccc(O)c2)n1 | 0 | -2 | 0 | -2 | i | -1 | .
Clc1ccc(-c2cn3ccccc3n2)cc1 | 0 | 1 | -4 | 3 | + | 1 | i
COC(=O)C1=C(C)Nc2sc(C(N)=O)c(N)c2C1c1ccncc1 (stereo not drawn) | 1 | 1 | 4 | -2 | + | 1 | i
COC(=O)c1cc2c(c3c4cc(C)ccc4n(S(=O)(=O)c4cccc(C)c4)c13)C(=O)N(C)C2 | 1 | . | 4 | 2 | . | 3 | .
CCOC(=O)C1=C(C(=O)OCC)c2ccc(OC)c(OC)c2C1 | 2 | 5 | -2 | 0 | + | -3 | i
CCOC(=O)c1cccc(C2=CC(=O)C[C@H](c3ccc(OC)cc3)C2)c1 | . | 2 | . | . | i | . | .
CCOC(=O)c1cc(-c2ccccc2)nc2ccc(C)cc12 | -6 | 1 | -2 | -1 | + | -1 | .
Cc1ccccc1-c1cc2nc(NCc3ccncc3)n(C)c(=O)c2s1 | 1 | -12 | 2 | 1 | i | 4 | .
COc1cccc(C#Cc2ccc3c(c2)O[C@H](CN(C)S(=O)(=O)c2ccccc2F)[C@H](C)CN([C@H](C)CO)S3(=O)=O)c1 | -1 | 1 | 21* | -5 | i | 7 | .
COCCN(C(=O)CN1CCCc2ccccc21)c1c(N)n(Cc2ccccc2)c(=O)[nH]c1=O | -1 | 0 | -1 | -2 | i | -2 | .
CCOc1cc(/C=N/NC(=O)c2cc(C)n(-c3ccc(F)cc3)c2C)ccc1O | -2 | -1 | -1 | -2 | + | -11 | i
COc1cc(O)c(CC=C(C)C)c(O)c1C(=O)CCc1ccc(O)cc1 | 1 | 2 | 23* | 1 | i | -3 | .
CC(C)(C)c1ccc(C(=O)Nc2ccc3c(c2)C(=O)NC3=O)cc1 | -1 | 2 | 1 | -1 | . | 4 | .
COc1cc2c(cc1NC(=O)/C=C/c1cc(OC)c(OC)c(OC)c1)oc1ccccc12 | -9 | 0 | -2 | 3 | + | 0 | i
O=C(Nc1ccc(O)cc1)c1ccc(C(=O)c2ccccc2)o1 | 0 | -1 | -2 | -4 | i | -2 | .
Cc1cc(N2CCN(C)CC2)nc2ccc(NC(=O)CCC(=O)NCc3ccco3)cc12 | 10 | -4 | 7 | 2 | + | 4 | i
COc1ccccc1/C=N/Nc1cc(C)nc2ccc(C)cc12 | -1 | 0 | 1 | 1 | + | -4 | i
O=C(NC1CCCCC1)C(c1ccncc1)n1c(=O)c(-c2ccccc2)nc2ccccc21 (stereo not drawn) | 3 | . | -1 | 4 | + | -1 | +
c1ccc(-c2cc(NCCN3CCCCC3)c3ccccc3n2)cc1 | 0 | 1 | 21* | 13 | i | -2 | .
SMILES | proKLK7 act | Rin1-Abl PPI inh | UHRF1 binding | MBD2 DNA inh | Neddylation inh | LEDGF integ inh | Neddyl conf
Cc1cc(C)c2cccc(N)c2n1 | -1 | -2 | -7 | -2 | i | 0 | .
C=CCn1c(=N)c(S(=O)(=O)c2ccc(C)c(C)c2)cc2c(=O)n3ccccc3nc21 | -1 | 0 | 13 | 1 | + | 1 | i
CSc1ccc(CN2CCC(CO)(CCOc3ccccc3)CC2)cc1 | 0 | 0 | 2 | -2 | i | 2 | .
NC(=O)/C(=C/c1ccco1)C(N)=S | 1 | 3 | 5 | 1 | + | 12 | i
COc1cc(-c2ccc3c(=O)c4ccccc4n(C)c3c2)cc(OC)c1OC | -8 | 1 | 10 | 1 | i | -2 | .
O=C(/C=C/c1cccc([N+](=O)[O-])c1)NCCc1ccc(F)cc1 | 1 | 1 | 38* | -1 | i | 0 | .
N#Cc1cc2c(=O)n3ccccc3nc2n(CCCn2ccnc2)c1=N | 6 | -10 | -6 | -10 | + | 2 | i
CC(C)(C)NC(=O)C(c1ccnc2ccccc12)n1c(=O)c(-c2ccccc2)nc2ccccc21 (stereo not drawn) | 0 | . | 0 | 5 | + | -1 | i
COc1ccc(-c2cc(C(=O)N3CCN(c4ccccc4O)CC3)c3ccccc3n2)cc1OC | -4 | -4 | -1 | 1 | + | -1 | +
CCOC(=O)c1c(C)[nH]c(C)c1C(=O)CSc1nc2ccccc2[nH]1 | 0 | -2 | -1 | 3 | i | 2 | .
NNC(=O)c1oc2nc(-c3ccc(Cl)cc3)cc(-c3ccccc3)c2c1N | -14 | 0 | -4 | 10 | + | -3 | i
COC(=O)c1ccccc1NC(=O)NCC1CCCO1 (stereo not drawn) | -5 | -2 | -1 | -3 | + | 5 | i

Assay outcomes deposited in PubChem BioAssay by several laboratories.
